Among all 5,500 compounds or so, about 2,000 (36%) were called active. About 18% were inconclusive and are not listed. No stated cut-off is given here; in the data, active means normalized growth mostly below about 0.91 (no sharp cut-off); inconclusive means no clear call, values can overlap the other calls; inactive means mostly above about 0.92. This is one part of the list.
Experiment: chemical genetic growth profiling, strain panel (AID 1159580);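 further: tested at 20 µM; growth read once vehicle control cultures reached saturation at 30 °C; 1 = growth at the plate median or of vehicle wells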
Conditions: S. cerevisiae deletion strains, growth OD

Measured: normalized growth

C[C@H]1C2Cc3ccc(O)cc3[C@]1(C)CCN2CC1CC1
inactive: locus YAL040C, strain CLN3, stronger effect = lower value 0.994 | locus YCL061C, strain MRC1 (second series), stronger effect = lower value 1.01 | locus YDR150W, strain NUM1, stronger effect = lower value 1 | locus YDR363W, strain ESC2, stronger effect = lower value 1.02 | locus YER002W, strain NOP16, stronger effect = lower value 0.988 | locus YGR078C, strain PAC10, stronger effect = lower value 1.01 | locus YGR229C, strain SMI1, stronger effect = lower value 1.05 | locus YNL153C, strain GIM3, stronger effect = lower value 1.02 | locus YNL175C, strain NOP13, stronger effect = lower value 1.02 | locus YNL197C, strain WHI3, stronger effect = lower value 1.02 | locus YNL224C, strain SQS1, stronger effect = lower value 1 | locus YNL322C, strain KRE1, stronger effect = lower value 1.02 | locus YOR083W, strain WHI5 (second series), stronger effect = lower value 1.04 | locus YPL055C, strain LGE1, stronger effect = lower value 1.02 | locus YPL241C, strain CIN2, stronger effect = lower value 1.01
